Measurements reported in PubChem BioAssay (EPA / NIEHS).
Results filed as inconclusive are left out. Activity calls are given as the source filed them. The calls were made as follows: active = hit-call score of the fitted dose curve at least 0.9, where 1 is the maximum; inconclusive = response in the unintended direction; inactive = score below 0.9.

target: human Thyroid Receptor alpha (THRa1), THRA (gene 7067) (UniProt P10827); experiment: ATG_THRa1_TRANS: Attagene TRANS-FACTORIAL HepG2 Assay for human Thyroid Receptor alpha (THRa1) (AID 2283014)
Sequence (P10827 whole entry, looked up): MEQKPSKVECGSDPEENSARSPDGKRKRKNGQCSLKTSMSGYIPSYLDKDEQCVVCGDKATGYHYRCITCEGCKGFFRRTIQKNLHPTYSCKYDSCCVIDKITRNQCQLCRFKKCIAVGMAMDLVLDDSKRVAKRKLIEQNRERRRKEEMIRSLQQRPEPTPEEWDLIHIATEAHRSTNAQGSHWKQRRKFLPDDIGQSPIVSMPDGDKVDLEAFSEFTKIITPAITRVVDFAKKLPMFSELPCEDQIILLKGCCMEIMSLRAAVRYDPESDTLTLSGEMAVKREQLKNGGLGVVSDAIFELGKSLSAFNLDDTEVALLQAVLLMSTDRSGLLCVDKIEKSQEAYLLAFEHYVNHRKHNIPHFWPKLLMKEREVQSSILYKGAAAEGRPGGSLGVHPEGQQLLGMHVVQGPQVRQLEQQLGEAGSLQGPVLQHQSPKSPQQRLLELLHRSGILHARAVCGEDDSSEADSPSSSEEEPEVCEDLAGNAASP
Experimental: ATG_TRANS is a cell-based, multiplexed-readout assay that uses HepG2, a human liver cell line, with measurements taken at 24 hours after chemical dosing in a 24-well plate.ATG_THRa1_TRANS is one of 30 assay component(s) measured or calculated from the ATG_TRANS assay. It is designed to make measurements of mRNA induction, a form of inducible reporter, as detected with fluorescence intensity signals by Reverse transcription polymerase chain reaction (RT-PCR) and Capillary electrophoresis technology.Data from the assay component ATG_THRa1_TRANS was analyzed into 1 assay endpoint. This assay endpoint, ATG_THRa1_TRANS, was analyzed in the positive analysis fitting direction relative to DMSO as the negative control and baseline of activity. Using a type of inducible reporter, measures of mRNA for gain-of-signal activity can be used to understand the reporter gene at the transcription factor-level as they relate to the gene THRA. Furthermore, this assay endpoint can be referred to as a primary readout, because this assay has produced multiple assay endpoints where this one serves a reporter gene function. To generalize the intended target to other relatable targets, this assay endpoint is annotated to the nuclear receptor intended target family, where the subfamily is non-steroidal.
Human liver HepG2 cells are transiently transfected with multiple reporter transcription units (MRTUs) in 6-well plates using FuGene 6 reagent (Roche; 3 ml FuGene/1 mg DNA). The MRTU constructs are regulated by a cis-regulating element (promoter). […] A major difference between the CIS and TRANS system is that in CIS activities of endogenous TFs are measured, whereas the TRANS assay evaluates changes in activities of exogenous, chimeric NR-Gal4 proteins. […] At the end of 24 hour incubation, total RNA was isolated using TriZol reagent (Invitrogen). The isolated RNA is then reverse-transcribed using oligo(dT) primer and Mo-MLV reverse transcriptase (Invitrogen) with DNAse I (Ambion) treatment for 30 min. The one-tenth of the produced cDNA was amplified by PCR using Taq DNA polymerase (Invitrogen) and two reporter sequence-specific primers. The PCR products were fluorescently labeled by primer extension with 6-arboxyfluorescein (6-FAM) 5'-labeled reporter sequence-specific primer (2 min at 95 C, 20 s at 68 C and 10 min at 72 C) and these products were digested with 5U of HpaI (New England Biolabs) for 2h at 37 C. The fragments were purified using Qiaquick PCR columns (Qiagen), analyzed on an ABI 3130xL genetic analyzer (Applied Biosystems) with peak positions identified by using a set of X-rhodamine (ROX)-labeled MapMarker1000 molecular weight standards (BioVentures). The raw capillary electrophoresis data was processed using Attagraph software (Attagene).

outcome, inactive:
O=C(O)/C=C/C(=O)O
Cc1ccccc1S(N)(=O)=O
CC1(C)S[C@@H]2[C@H](NC(=O)[C@H](N)c3ccccc3)C(=O)N2[C@H]1C(=O)O
CCCCCCCC#N
Sc1nc2ccccc2s1
NC(N)=Nc1nc(CSCCC(N)=NS(N)(=O)=O)cs1
O=C(O)Cc1c[nH]c2ccccc12
CCCc1c(OCCCCc2nn[nH]n2)ccc(C(C)=O)c1O
CC(C)=CCOC(=O)c1ccccc1
COc1ccccc1OCC(O)CO (stereo not given)
Clc1ccccn1
CCC(C)C1N=C(C)C(C)S1 (stereo not given)
CCCCCCC(O)CCCCCCCCCCC(=O)OC (stereo not given)
CC/C=C\CCCCCO
CCOC(=O)CC(=O)OCC
C=CC(C)(CCC=C(C)C)OC(=O)c1ccccc1 (stereo not given)
CN(C)CCCN1c2ccccc2CCc2ccc(Cl)cc21
O=S(=O)(O)c1cccc2ccccc12
Cc1cccnc1
CC=CC(=O)O
C=CCOCC(CC)(CO)COCC=C
OCCOCCOCCOCCOCCO
COC(=O)CCSCCC(=O)OC
Cc1cc(C)c(S(=O)(=O)O)cc1N=Nc1cc(S(=O)(=O)O)c2ccccc2c1O
CC/C=C\CC/C=C/C(OCC)OCC
CCCCn1cc[n+](C)c1
CCCCCCOC(=O)CCCCCCCC(=O)OCCCCCC
C1=CCC=C1
Brc1ccc(Oc2ccc(Br)cc2)cc1
CCC(C)=NO
c1ccc2c(c1)Oc1ccccc1S2
O=[N+]([O-])c1ccc2nc[nH]c2c1
C=C(C)C(=O)OCCCCCC
COC(OC)C(C)c1ccccc1 (stereo not given)
CC(C)(Oc1ccc(Cl)cc1)C(=O)O
C=C(C)C(=O)OCC1CCCO1 (stereo not given)
COC(=O)/C=C\C(=O)OC
O=C(Oc1ccccc1)c1ccccc1
CCO[Si](OCC)(OCC)c1ccccc1
Oc1cccc2ccccc12
